Laboratory results published in PubChem BioAssay (Tox21).
Where “and” joins values, the source holds several entries; their conditions need not be identical. Identical values can stand only once. Records with an inconclusive call do not appear. Entries that show only a call come without a potency. Where a structure was tested more than once in an assay, its records may differ in their call. Calls of active or inactive are those of the source. Calls follow the shape of the full dose curve.
Potency is read from the fitted curve at half-maximal effect.

These compounds were tested against Acetylcholinesterase (Homo sapiens) (UniProt P22303) (assay: Acetylcholinesterase (AChE) small molecule antagonists: colormetric cell-based qHTS assay (AID 1347395; also: nearly all actives have a fitted effect of over 30% in size)). Conditions: SH-SY5Y cells AChE activity, colorimetric (Ellman); series mostly up to 115 µM.
Sequence of Acetylcholinesterase (Homo sapiens) (P22303 whole entry, looked up): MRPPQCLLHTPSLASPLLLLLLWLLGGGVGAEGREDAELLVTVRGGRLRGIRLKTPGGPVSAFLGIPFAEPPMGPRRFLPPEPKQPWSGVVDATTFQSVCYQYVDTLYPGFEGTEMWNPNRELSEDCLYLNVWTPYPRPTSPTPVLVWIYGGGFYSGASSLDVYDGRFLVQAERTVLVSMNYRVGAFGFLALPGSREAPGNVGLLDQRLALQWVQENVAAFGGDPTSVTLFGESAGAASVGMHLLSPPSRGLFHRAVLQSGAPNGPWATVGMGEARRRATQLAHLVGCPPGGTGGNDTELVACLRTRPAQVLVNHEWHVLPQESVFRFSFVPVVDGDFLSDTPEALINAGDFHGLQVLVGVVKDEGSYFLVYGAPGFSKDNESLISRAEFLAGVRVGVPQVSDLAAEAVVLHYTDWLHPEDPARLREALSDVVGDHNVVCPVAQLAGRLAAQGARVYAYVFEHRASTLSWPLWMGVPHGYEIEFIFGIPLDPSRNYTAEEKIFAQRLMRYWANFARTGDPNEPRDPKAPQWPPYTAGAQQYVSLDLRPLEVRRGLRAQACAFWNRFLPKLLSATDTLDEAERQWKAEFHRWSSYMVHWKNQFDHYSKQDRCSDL
Method in brief: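 Endogenous AChE of human neuroblastoma SH-SY5Y cells was measured with an Ellman-type DTNB/acetylthiocholine mix. Compound pretreatment lasted 30 min at 37 C; substrate reaction ran 90 min at 37 C.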
For COC(OC)OC, the Potency was “inactive”. With COc1ccc(C(=O)c2ccc(C)cc2)c(O)c1 the Potency was “inactive”. With CCCCCC1Nc2cc(C(F)(F)F)c(S(N)(=O)=O)cc2S(=O)(=O)N1 (stereo not drawn) the Potency was 15.5 µM (active). For NC(=NCCCCCCN=C(N)/N=C(\N)Nc1ccc(Cl)cc1)/N=C(\N)Nc1ccc(Cl)cc1, the Potency was 56.1 µM (active) and 62.9 µM (active) and inactive. In the case of CCCCCCCCOC(=O)c1ccc(O)cc1, the Potency is reported as “inactive”. O=C(O)O was tested, and the activity, negative = inhibition was -0.194% [at 10.5 µM] (inactive). C=CC(C)(O)CCC=C(C)C (stereo not drawn) was tested, and the Potency was “inactive”. CC1COC(=O)O1 (stereo not drawn) was tested, and the Potency was “inactive”. For N#CCC(=O)O, the Potency was “inactive”. For NS(=O)(=O)c1cc2c(cc1Cl)NC(C1CC3C=CC1C3)NS2(=O)=O (stereo not drawn), the Potency was “inactive”. With O=S(=O)(O)c1cc(S(=O)(=O)O)c2c(N=Nc3ccccc3)c(O)ccc2c1 the Potency was “inactive”. CCc1cccc(CC)c1 was tested, and the Potency was “inactive”. For CC(=O)Nc1ccc(OCC(O)CNC(C)C)cc1 (stereo not drawn), the Potency was “inactive”. With CCC(C)OC(=O)c1ccc(O)cc1 (stereo not drawn) the Potency was “inactive”. Nc1cc(Cl)c(-c2cc(Cl)c(N)cc2Cl)cc1Cl was tested, and the Potency was “inactive”. In the case of CC1(C)CO[C@@H](CC(=O)O)CN1, the Potency is reported as “inactive”. COc1ccc2cc1Oc1cc3c(cc1OC)CC[N+](C)(C)[C@H]3Cc1ccc(cc1)Oc1c(OC)c(OC)cc3c1[C@@H](C2)[N+](C)(C)CC3 was tested, and the Potency was “inactive”. CCCCCCCCCCCC(=O)OC was tested, and the Potency was “inactive”. In the case of [Cl][Sc]([Cl])[Cl], the Potency is reported as “inactive”. For CC(C)OC(C)C, the Potency was “inactive”. CCN(CC)c1ccc(C(=O)c2ccccc2C(=O)O)c(O)c1 was tested, and the Potency was “inactive”. With CC(C)OC(=O)CCC(=O)OC(C)C the Potency was “inactive”. With O=C1c2ccccc2C(=O)C1c1nc2ccccc2c(Br)c1O the Potency was “inactive”. CC(=O)[C@H]1CC[C@H]2[C@@H]3CCC4=CC(=O)CC[C@]4(C)[C@H]3CC[C@]12C was tested, and the Potency was 39.7 µM (active) and 35.6 µM (active). In the case of CCCCCC[C@@H](O)C/C=C\CCCCCCCC(=O)OCC(O)CO (stereo partly drawn), the Potency is reported as “inactive”. With CN(C)c1ccncc1 the Potency was “inactive”. With COCCOCC(OC)OC the Potency was “inactive”. In the case of O=C(O)CNCC(=O)O, the activity, negative = inhibition is reported as 1.88% [at 10.5 µM] (inactive). With CCc1cccc(O)c1 the Potency was “inactive”. In the case of CC(=O)OC1CCCCC1, the Potency is reported as “inactive”. With C=C(C)C(=O)O the Potency was “inactive”. In the case of O=C(NOCC1CC1)c1ccc(F)c(F)c1Nc1ccc(I)cc1Cl, the Potency is reported as “inactive”. For C1CSCCS1, the Potency was “inactive”. CCN=C1C=CC(=C(c2ccc(N(CC)CC)cc2)c2ccc(N(CC)CC)cc2)c2ccccc21 was tested, and the Potency was 62.9 µM (active). CC(C)=CC1CC(C)CCO1 (stereo not drawn) was tested, and the Potency was “inactive”. For O=[N+]([O-])c1ccc(CCO)cc1, the Potency was “inactive”. For CC(CCc1ccc(O)cc1)NCCc1ccc(O)c(O)c1 (stereo not drawn), the Potency was “inactive”. In the case of Nc1ccccc1Nc1ccccc1, the Potency is reported as “inactive”.
